Laboratory results published in PubChem BioAssay (NCATS).
Several values for one entry are separate records, joined by “and”; a condition that tells them apart may be missing. Identical values can stand only once. Results filed as inconclusive are left out. A structure can be active in one record and inactive in another. Activity calls are given as the source filed them. The call rests on the fitted dose curve; in most records, active means well fitted inhibition curve with a large enough effect; inconclusive means small, poorly fitted or top-dose-only effect; inactive means no such curve, though single readings can be large or run the other way.

The molecules below were run against Tyrosine-protein kinase Yes (Homo sapiens) (UniProt P07947) (assay: qHTS for small molecule inhibitors of Yes1 kinase: Primary Screen (AID 686947; further: nearly all actives have a fitted effect of over 60% in size;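 on activity change, negative = inhibition: plate controls were DMSO with enzyme for no effect and no-enzyme DMSO wells for full effect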)). Details: Yes1 kinase biochemical qHTS inhibition; series mostly up to 76.9 µM; activity change, negative = inhibition: at the top concentration.
How it was run: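 Yes1 (4 nM) preincubated 20 min with compound, then 60 min room-temperature reaction with 0.1 mM ATP and 0.3 mg/mL poly(E4Y) in pH 7.5 Tris, 10 mM MgCl2. ADP measured by ADP-Glo luminescence, normalised to enzyme/no-enzyme controls.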
Potency means the concentration at half of the fitted maximal effect.

Chain of Tyrosine-protein kinase Yes (Homo sapiens) (P07947 whole entry, looked up): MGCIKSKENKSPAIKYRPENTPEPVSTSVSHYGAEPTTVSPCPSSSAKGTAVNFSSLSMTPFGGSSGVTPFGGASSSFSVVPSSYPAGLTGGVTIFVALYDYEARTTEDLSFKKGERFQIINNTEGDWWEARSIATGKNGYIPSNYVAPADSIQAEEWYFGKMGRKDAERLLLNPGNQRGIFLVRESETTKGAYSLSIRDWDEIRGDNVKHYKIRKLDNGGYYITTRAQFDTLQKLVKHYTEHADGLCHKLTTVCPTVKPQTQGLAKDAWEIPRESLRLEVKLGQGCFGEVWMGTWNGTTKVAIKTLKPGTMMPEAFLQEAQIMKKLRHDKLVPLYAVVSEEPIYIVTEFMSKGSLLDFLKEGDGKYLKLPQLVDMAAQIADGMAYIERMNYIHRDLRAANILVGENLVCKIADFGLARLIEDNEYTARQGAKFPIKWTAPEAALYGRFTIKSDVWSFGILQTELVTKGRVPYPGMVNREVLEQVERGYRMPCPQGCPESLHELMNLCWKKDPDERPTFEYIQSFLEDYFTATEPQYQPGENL

Row | Structure (SMILES) | activity change, negative = inhibition | Potency
1 | Clc1ccc(CNc2nccc(-c3cnn4ncccc34)n2)cc1 | -10.4% (inactive) | –
2 | Cc1ccc(NC(=O)CC2CC2)cc1-c1ccc(C(=O)NCC2CC2)cc1 | 6.55% (inactive) | –
3 | Nc1nccc(-c2c(-c3ccc(F)cc3)ncn2C2CCNCC2)n1 | – | 2.07 µM (active) and 6.54 µM (active)
4 | COc1cc(Nc2nccc(Nc3ccc4c(C)[nH]nc4c3)n2)cc(OC)c1OC | – | 0.0923 µM (active)
5 | COc1cc(Nc2ncc3c(C)nc(-c4cccc(Oc5ccccc5)c4)n3n2)cc(OC)c1OC | – | 5.19 µM (active)
6 | Cc1ccc2c(-c3ccnc(Nc4cccc(C(F)(F)F)c4)n3)c(-c3ccccc3)nn2n1 | – | 0.146 µM (active)
7 | Fc1ccc(-c2ncn(C3CCNCC3)c2-c2ccnc(Oc3ccc(Oc4ccccc4)cc3)n2)cc1 | -0.381% (inactive) | –
8 | COc1cc(Nc2nccc(-c3cnn4ncccc34)n2)cc(OC)c1 | – | 0.519 µM (active)
9 | COc1cc(C)c(N(C)C(=O)CN(C)C)cc1Nc1nc(Nc2cccc(F)c2C(N)=O)c2cc[nH]c2n1 | 123% (inactive) | –
10 | CCc1cccc(CC)c1C=Cc1cncc(C(=O)NC)c1 | – | 26 µM (active)
11 | CN1CCC(C(=O)Nc2n[nH]c3nnc(-c4ccccc4)cc23)CC1 | – | 13 µM (active)
12 | NS(=O)(=O)c1ccc(N=Nc2c(O)[nH]c3ccc(Cl)cc23)cc1 | – | 36.8 µM (active)
13 | CN(C)CCNC(=O)Nc1ccc(N(C)c2ccnc(Nc3ccc(CS(C)(=O)=O)cc3)n2)cc1 | – | 7.33 µM (active)
14 | O=C1NC(=O)C(c2ccc(Cl)cc2)=C1Nc1ccc(Cl)c(C(=O)O)c1 | 4.93% (inactive) | –
15 | CC(C)c1ccc(Nc2nccc(-c3cnn4ncccc34)n2)cc1 | – | 26 µM (active)
16 | CN(C)C(=O)OC1CNC(C#Cc2cc3ncnc(Nc4ccc(OCc5cccc(F)c5)c(Cl)c4)c3s2)C1 (stereo not given) | – | 8.23 µM (active) and 7.33 µM (active)
17 | C#Cc1cccc(Nc2ncnc3ccc(OCCCCNCCS(C)(=O)=O)cc23)c1 | – | 7.33 µM (active)
18 | CN(c1ccc(NC(=O)Nc2c(Cl)cccc2Cl)cc1)c1ccnc(Nc2cccc(CS(C)(=O)=O)c2)n1 | – | 1.46 µM (active)
19 | Cc1ccc2c(-c3ccnc(Nc4ccccc4)n3)c(-c3ccc(F)cc3)nn2n1 | – | 0.116 µM (active)
20 | c1ccc(Oc2ccc(Nc3ncc(-c4ccccc4)o3)cc2)cc1 | -0.567% (inactive) | –

Row | Structure (SMILES) | activity change, negative = inhibition | Potency
21 | CCn1c(-c2nonc2N)nc2cncc(C(=O)N3CCNCC3)c21 | – | 1.46 µM (active)
22 | CS(=O)(=O)Nc1ccc(N=Cc2c(O)[nH]c3ccccc23)cc1 | – | 3.68 µM (active)
23 | ON=C1CCc2cc(-c3nc(C4CCNCC4)[nH]c3-c3ccncc3)ccc21 | 229% (inactive) | –
24 | O=C1NC(=O)C(c2cccc(Cl)c2)=C1Nc1ccc(O)c(Cl)c1 | – | 9.23 µM (active)
25 | CS(=O)(=O)CCNCc1ccc(-c2ccc3ncnc(Nc4ccc(OCc5ccccc5)c(Br)c4)c3c2)o1 | – | 2.32 µM (active)
26 | NS(=O)(=O)c1ccc(N=Nc2c(O)[nH]c3cccc(CCc4ccncc4)c23)cc1 | 9.29% (inactive) | –
27 | c1ccc(COc2ccc(Nc3ncnc4ccc(-c5ccco5)cc34)cc2)cc1 | – | 3.68 µM (active)
28 | CC1=C(C(=O)Nc2cc(Cl)c3[nH]ncc3c2)C(c2ccc(C(F)(F)F)cc2)CC(=O)N1 (stereo not given) | – | 2.6 µM (active)
29 | CCc1cccc(NC(=O)Nc2ccc(Oc3ccc4nc(NC(=O)OC)[nH]c4c3)cc2)c1 | -99.4% (inactive) | –
30 | Nc1ccc(C#Cc2cncnc2Nc2ccc(OCc3cccc(F)c3)c(Cl)c2)cc1 | -11.1% (inactive) | –
31 | CCS(=O)(=O)c1ccc(OC)c(Nc2ncc(-c3cccc(OC)c3)o2)c1 | – | 0.13 µM (active)
32 | Fc1cccc(COc2ccc(Nc3ncnc4sc(-c5ccco5)cc34)cc2Cl)c1 | -1.41% (inactive) | –
33 | COc1ccc(-c2nn3ncccc3c2-c2ccnc(Nc3ccc4c(c3)OCCO4)n2)cc1 | – | 0.0292 µM (active)
34 | COc1cc(N2CCN(C(C)C)CC2)ccc1Nc1nc(Nc2ccc(F)cc2C(=O)NCC(O)CO)c2cc[nH]c2n1 (stereo not given) | -13.4% (inactive) | –
35 | Nc1ncnc2occ(-c3ccc(NC(=O)Nc4cc(C(F)(F)F)ccc4F)cc3)c12 | – | 2.07 µM (active) and inactive
36 | O=S1CCN(Cc2ccc(-c3ccc4ncnc(Nc5ccc(OCc6ccccc6)c(Cl)c5)c4c3)o2)CC1 | – | 0.368 µM (active)
37 | O=C1NC(=O)C(N2CCc3ccccc32)=C1c1ccc(Cl)cc1 | -3.14% (inactive) | –
38 | COc1ccc(CNC(=O)c2ccc(-c3cc(-c4nnc(C)o4)ccc3C)cc2)cc1 | 4.11% (inactive) | –
39 | FC(F)(F)CNc1nccc(-c2cnn3ncccc23)n1 | -15.5% (inactive) | –
40 | O=C(OC1CNC(C#Cc2cc3ncnc(Nc4ccc(Cc5ccccc5)cc4)c3s2)C1)N1CCOCC1 (stereo not given) | – | 2.07 µM (active)
